# Results: PubChem BioAssay (NCI)
# The panel holds about 83,000 compounds, 20% with a hit somewhere; the sample as a whole holds those more often.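 Activity criterion: percent growth below 10, measured after cells in 96-well plates were exposed to a single compound concentration for 48 hours.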 A number with no mark means an inactive call. Calls of active or inactive are those of the source.
# Columns and labels:
# Test in all cases: NCI-60 one-dose screen, 48 h (100 = growth as untreated, 0 = no growth, -100 = all killed)
# Conditions in all cases: 10 µM unless noted
# DU-145 prostate = system: DU-145 prostate
# K-562 leukemia = system: K-562 leukemia
# MALME-3M melanoma = system: MALME-3M melanoma
# MDA-MB-231 breast = system: MDA-MB-231 breast
# RXF 393 renal = system: RXF 393 renal
# SF-268 CNS = system: SF-268 CNS
# SF-295 CNS = system: SF-295 CNS
# SF-539 CNS = system: SF-539 CNS
# UACC-257 melanoma = system: UACC-257 melanoma
# M14 melanoma = system: M14 melanoma
# HCT-15 colon = system: HCT-15 colon
# SNB-75 CNS = system: SNB-75 CNS
# SNB-19 CNS = system: SNB-19 CNS
# U251 CNS = system: U251 CNS
# PC-3 prostate = system: PC-3 prostate
# LOX IMVI melanoma = system: LOX IMVI melanoma
# SK-MEL-28 melanoma = system: SK-MEL-28 melanoma
# HT29 colon = system: HT29 colon
# SK-MEL-5 melanoma = system: SK-MEL-5 melanoma
# UACC-62 melanoma = system: UACC-62 melanoma
Compound,growth (DU-145 prostate),growth (K-562 leukemia),growth (MALME-3M melanoma),growth (MDA-MB-231 breast),growth (RXF 393 renal),growth (SF-268 CNS),growth (SF-295 CNS),growth (SF-539 CNS),growth (UACC-257 melanoma),growth (M14 melanoma),growth (HCT-15 colon),growth (SNB-75 CNS),growth (SNB-19 CNS),growth (U251 CNS),growth (PC-3 prostate),growth (LOX IMVI melanoma),growth (SK-MEL-28 melanoma),growth (HT29 colon),growth (SK-MEL-5 melanoma),growth (UACC-62 melanoma)
O=C(N/N=C/c1ccc(OC(F)F)c(OC2CCCC2)c1)c1cnn2c1NC(c1ccccc1)C2 (stereo not drawn),85.7%,38.6%,108%,81.9%,76.9%,64.2%,80.3%,81%,88.2%,82.9%,51.1%,57.6%,79.9%,82.1%,61.7%,68.1%,88.7%,–,–,–
CCCCCCCCCCCCCCNc1nc(CO)ncc1-c1ccc(C(F)(F)F)cc1,103%,99.6%,91.8%,118%,99.8%,91.8%,97%,95.6%,94.7%,99.8%,103%,–,118%,–,94.6%,91.6%,108%,104%,98.5%,95.5%
CCC(=O)Nc1nnc(Cc2ccc(OC)c(OC)c2)s1,-49.6% (active),2.4% (active),-46.3% (active),1.66% (active),-32.9% (active),-14% (active),-78.7% (active),-74.1% (active),-26.3% (active),22.7%,31.7%,-83.3% (active),2.39% (active),-52.9% (active),9.29% (active),15.6%,-97.7% (active),–,46.6%,-3.8% (active)
O=C1/C(=C/c2ccccc2F)CNC/C1=C\c1ccccc1F,-11.6% (active),5.7% (active),-9.46% (active),-2.14% (active),-86.2% (active),-11.4% (active),-17.3% (active),-33% (active),-46.1% (active),-47.3% (active),-0.826% (active),32.5%,3.94% (active),-85.3% (active),4.63% (active),-83.5% (active),-91.1% (active),–,-88.4% (active),-58.3% (active)
COc1ccc(Cn2c(Br)c3c(c2-c2cc(OC)c(OC)c(OC)c2)CCc2sc(N)nc2-3)cc1,12.4%,4.43% (active),47.7%,12.6%,-0.407% (active),44.3%,43.7%,-13.5% (active),57.5%,12%,18.8%,–,55.4%,21.8%,28.8%,33.5%,33.9%,-12.4% (active),10.1%,25.5%
COc1ccc(/C=N/NC(=O)c2cnn(CC(O)Cc3ccccc3)c2N)cc1OC1CCCC1 (stereo not drawn),91.2%,99.5%,99.4%,86.1%,85.8%,98.3%,83.8%,87.3%,110%,99.5%,77.6%,74.2%,92.3%,85.6%,69.9%,82.4%,–,–,62.7%,82.8%
COc1c(O)c2c3c(c1OC)-c1ccccc1CC3N(S(=O)(=O)c1ccc(C)cc1)CC2 (stereo not drawn),36.5%,23%,58.6%,52.7%,58.6%,55.1%,85.2%,41.2%,54.7%,31.2%,37.3%,–,61.6%,22.5%,48.5%,51.7%,53.2%,121%,21.8%,58%
CC1(C)CC(=O)C2=C(C1)Nc1cc3c(cc1C2c1ccc(F)cc1)OCO3 (stereo not drawn),117%,87.8%,81.2%,108%,82.3%,92.5%,64.3%,102%,110%,115%,93.9%,77.3%,96.5%,90.6%,93.5%,99.1%,92.6%,–,–,98.7%
Cc1nc2cc(Nc3nc(NCCO)nc(Nc4ccc(F)cc4)n3)ccc2n1Cc1ccccc1,88.5%,19.2%,105%,80.3%,90.2%,92.2%,86.4%,94.4%,98.8%,93%,100%,–,100%,–,–,81.9%,–,71.9%,80.3%,–
CSc1ccc(OC(C)=O)cc1C,94%,114%,95.5%,113%,98.5%,94.3%,97.7%,98.5%,97.6%,101%,95%,94.3%,109%,–,–,95.5%,110%,104%,–,98.1%
Cc1nn(-c2ccccc2)c2nc3nc4c(c(N)c3c(-c3ccc(Cl)cc3)c12)CCC4,90.1%,27.7%,109%,88.1%,79.9%,102%,92.1%,90%,91.4%,98.6%,76.5%,–,111%,–,88.2%,62.5%,96.9%,55.2%,–,102%
COc1ccc(-c2csc3c2-n2cccc2C3=O)cc1O,-23.5% (active),5.65% (active),66.2%,13.2%,31.3%,13%,-31.7% (active),15.6%,43.8%,-18.5% (active),17.4%,46.5%,41.4%,4.86% (active),17.2%,22.5%,61.5%,–,–,29.4%
COc1ccc(/C=C2\CN(Cc3cn(CCCNc4ccnc5cc(Cl)ccc45)nn3)C/C(=C\c3ccc(OC)c(OC)c3)C2=O)cc1OC,11.7%,4.56% (active),17.8%,-10.2% (active),-95.1% (active),-4.95% (active),-55.9% (active),6.69% (active),45.3%,-21.5% (active),9.96% (active),–,33%,0.724% (active),–,-68.9% (active),40.1%,-40.1% (active),5.86% (active),–
CCCCCCCCCCCCCCn1c2ccccc2c2c3c(c4c5cc(OC)ccc5oc4c21)C(=O)NC3=O,111%,111%,115%,111%,122%,99.8%,104%,97%,102%,101%,94.9%,81.4%,105%,99.8%,107%,103%,107%,–,102%,101%
O=C1C(N2CCOCC2)=Cc2cccc3cccc1c23,104%,30.8%,113%,106%,99.3%,93.8%,112%,97.5%,101%,104%,92.6%,86.9%,92.4%,92.8%,95.4%,101%,97.5%,–,–,–
NC(=O)c1nc2c([nH]c1=O)CCCC2,108%,92.2%,101%,118%,97.6%,101%,103%,96.6%,109%,122%,102%,89.6%,–,106%,–,99.1%,103%,101%,–,106%
Clc1ccc2c(c1)C[C@H]1C[C@@H](c3cccs3)N2O1,106%,106%,95.9%,113%,131%,102%,94.4%,92.3%,105%,118%,97.2%,–,114%,93.7%,91.6%,93.2%,110%,111%,99.5%,105%
